Screening results: PubChem, National Center for Advancing Translational Sciences (NCATS)
ATXN viability: cell viability loss in ATXN counter-screen. S2 cells (HEK-293 line with an ATXN2-luciferase reporter) viability, CellTiter-Fluor protease fluorescence, 24 h. Potency, µM (doses to about 56.7 µM), actives largely listed as cytotoxic. 400,000 compounds, 0.49% hits; also: nearly all actives have a fitted effect of over 40% in size
IL1B secr inh: inflammasome signaling inhibition, IL-1 beta readout. THP-1 LPS/ATP IL-1B secretion, AlphaLISA, 16 h; hits give low values. AID 743279. 360,000 compounds, 4.7% hits. activity change, % at 57.5 µM; in the data active = activity change below about -50%; inconclusive = mostly about -30% to -49%
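THP-1 cells pretreated 1 hr with compounds (up to 57.5 uM final), then stimulated with LPS (250 ng/mL final) plus ATP (1.25 mM final); secreted IL-1B measured by AlphaLISA after 16 hr, decreased signal indicating inhibition.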
ATXN2 expr inh: inhibitors of ATXN2 expression. HEK-293 ATXN2-luciferase reporter, luminescence, 24 h. AID 1745845. Potency, µM (highest dose often 57 µM), usual class: inhibitors. 360,000 compounds, 0.72% hits; also: nearly all actives have a fitted effect of over 55% in size
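qHTS (up to 57 uM final) was run with 24 h compound exposure of reporter cells at 37 °C. Each well was multiplexed: SteadyGlo luminescence measured ATXN2-luciferase expression after a fluorogenic Gly-Phe-AFC viability readout (25 uM final).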
MCF10A rereplic: inducers of DNA re-replication in MCF 10A breast cells. MCF 10A DNA re-replication, Hoechst nuclear intensity, 48 h. Potency, µM (series often up to 46.1 µM), most hits filed as activators. 350,000 compounds, 2.9% hits. AID 624296; also: nearly all actives have a fitted effect of over 50% in size
SW480 rereplic: DNA re-replication induction in SW480 cells. SW480 DNA re-replication, Hoechst DNA content imaging, 48 h. Potency, µM (top dose mostly 46.1 µM), usual class: activators. 340,000 compounds, 1.8% hits; also: nearly all actives have a fitted effect of over 55% in size
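Compounds, transferred as 23 nL by pin tool, were incubated with cells for 48 hr; DNA content per nucleus was then quantified by Hoechst staining and fluorescence plate imaging.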
PINK1 expr mod: modulators of PINK1 expression; AID 624263; PINK1 immunofluorescence, high-content cytometry, 24 h; Potency, µM (top dose mostly 76.6 µM), hits mostly activators; 410,000 compounds, 0.2% hits; active = well fitted activation curve with a large enough effect; inconclusive = small, poorly fitted or top-dose-only effect; cell line not stated here; also: nearly all actives have a fitted effect of over 65% in size
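Readout is PINK1 immunofluorescence, quantified alongside mitochondrial, cell and nuclear markers by laser-scanning microplate cytometry. Cells from a stable line were exposed to compound titrations (5 concentrations) for 24 hours, with CCCP controls.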
Of the large screens only hits and unclear results are named; the others gave an inactive call. Shown are actives, neighbours in structure and some others; about 7.1% of the full set was active somewhere. Unless noted, calls follow the shape of the dose curve; as a rule, active = well fitted curve in the direction sought with a large enough effect; inconclusive = small, poorly fitted or top-dose-only effect, or another doubt; inactive = no such curve, though single readings can be large; an effect the other way counts as inactive or inconclusive.

Cc1ccc(CS(=O)(=O)c2nc3c(c(N(C)C)n2)CCCC3)cc1	IL1B secr inh -79
O=C(c1ccccc1)C1C(c2ccccc2)C1[N+](=O)[O-] (stereo unspecified)	ATXN viability inconclusive, IL1B secr inh -56
CC(=O)OCC1OC(OC2C[C@]3(C)C(CC(O)C4C([C@](C)(CCC=C(C)C)OC5OC(CO)C(O)C(O)C5O)CC[C@]43C)[C@@]3(C)CCC(O)C(C)(C)C23)C(O[C@@H]2OC(C)C(O)C(O)C2O)C(O)C1O (stereo partly specified)	MCF10A rereplic 0.52µM
CCOc1ccc(C(=O)c2cc([N+](=O)[O-])ccc2N2CCOCC2)cc1	MCF10A rereplic inconclusive, SW480 rereplic 0.058µM
CCN(CC)C(=O)Cn1cc(SCC(=O)Nc2cccc(C)c2)c2ccccc21	none (no result: IL1B secr inh, MCF10A rereplic, SW480 rereplic)
C[C@@H]1CN([C@H](C)CO)S(=O)(=O)c2ccc(-c3ccc(C#N)cc3)cc2O[C@H]1CN(C)C(=O)Nc1cc(F)ccc1F	ATXN viability inconclusive, ATXN2 expr inh 16µM (no result: MCF10A rereplic, SW480 rereplic)
c1ccc(Nc2c3c(nc4ccccc24)CCC3)cc1	none
Cc1ccc(NC(=O)COC(=O)C2(CC(=O)NC(C)(C)C)CCCC2)cc1C	ATXN viability inconclusive, IL1B secr inh -92.2, PINK1 expr mod inconclusive
COc1ccc(OC)c(C2Nc3c(Cl)ccc(C(=O)O)c3C3C=CCC32)c1 (stereo unspecified)	IL1B secr inh -57, SW480 rereplic inconclusive
Cc1ccc(C(=O)c2cc([N+](=O)[O-])ccc2N2CCOCC2)cc1	ATXN viability inconclusive, MCF10A rereplic 3.7µM, SW480 rereplic 3.7µM
CCOC(=O)c1c(NC(=O)/C=C/c2ccc(OCC)cc2)sc(C(C)=O)c1C	none (no result: IL1B secr inh, MCF10A rereplic, SW480 rereplic)
COC(=O)C1=C(C)N(Cc2ccccc2)C(=NCc2cccc(C(F)(F)F)c2)N[C@H]1c1cccc(F)c1	IL1B secr inh -103.7, ATXN2 expr inh 31.6µM, MCF10A rereplic 11.6µM, SW480 rereplic inconclusive (no result: ATXN viability)
O=C(NCCS(=O)(=O)N1CCN(c2ccccc2F)CC1)C(c1ccccc1)c1ccccc1	none (no result: ATXN viability, IL1B secr inh, ATXN2 expr inh, MCF10A rereplic, SW480 rereplic)
C[n+]1c2n(c3ccccc31)N=C(c1ccc(-c3ccccc3)cc1)CS2	ATXN viability inconclusive, IL1B secr inh inconclusive, PINK1 expr mod 13µM (no result: ATXN2 expr inh)
Cc1cccc(C2=NN(c3ccc(Br)cc3)[C@@H](C(=O)N3CCOC3=O)[C@@H]2c2ccccc2)c1	MCF10A rereplic 1.5µM, SW480 rereplic inconclusive (no result: ATXN viability)
Cc1cccc(NC(=O)c2nc[nH]c2C(=O)N[C@@H](CC(C)C)C(=O)OC(C)(C)C)c1	ATXN viability inconclusive, IL1B secr inh inconclusive, MCF10A rereplic inconclusive
C#CCNCCS(=O)(=O)N(Cc1ccc(Br)cc1)[C@@H](CC(C)C)C(=O)O	MCF10A rereplic inconclusive
Cc1ccc(NS(=O)(=O)Cc2ccccc2)cc1Cl	IL1B secr inh -86.5, SW480 rereplic inconclusive
Cc1ccc(C2NC(=O)c3c(sc(C)c3C)N2)c(O)c1 (stereo unspecified)	MCF10A rereplic inconclusive, SW480 rereplic 21µM
CCN(c1cc(C)cc(C)c1)S(=O)(=O)c1nnc(NC(=O)c2cccc(F)c2)s1	none (no result: ATXN viability, IL1B secr inh, ATXN2 expr inh, MCF10A rereplic, SW480 rereplic)
